Reference: PubChem BioAssay (NCI)
The panel holds about 83,000 compounds, 20% with a hit somewhere; the sample as a whole holds those more often.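 Note: values are percent growth. 100 is the growth of untreated cells, values between 100 and 0 indicate rising inhibition; between -100 and 0 indicates cell death.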 Values without a mark were called inactive. Active and inactive are the calls of the source. Rule for the calls: active = growth percent below 10; inactive = the rest.

Assays:
Assay in all cases: NCI-60 one-dose screen, 48 h (100 = growth as untreated, 0 = no growth, -100 = all killed)
Conditions in all cases: 10 µM unless noted
[1] = test system: DU-145 prostate
[2] = test system: K-562 leukemia
[3] = test system: MALME-3M melanoma
[4] = test system: MDA-MB-231 breast
[5] = test system: RXF 393 renal
[6] = test system: SF-268 CNS
[7] = test system: SF-295 CNS
[8] = test system: SF-539 CNS
[9] = test system: UACC-257 melanoma
[10] = test system: M14 melanoma
[11] = test system: HCT-15 colon
[12] = test system: HT29 colon
[13] = test system: SNB-75 CNS
[14] = test system: SNB-19 CNS
[15] = test system: U251 CNS
[16] = test system: PC-3 prostate
[17] = test system: SK-MEL-5 melanoma
[18] = test system: UACC-62 melanoma
[19] = test system: LOX IMVI melanoma
[20] = test system: SK-MEL-28 melanoma

Structure (SMILES): COc1ccc(NC(=O)c2sc3nc(C)c(C(=O)/C=C/c4ccccc4)cc3c2N)cc1
- growth [1]: 26.5%
- growth [2]: 14.4%
- growth [3]: 97.3%
- growth [4]: 60.8%
- growth [5]: -1.08% (active)
- growth [6]: 28.7%
- growth [7]: 48.8%
- growth [8]: 38.2%
- growth [9]: 98.3%
- growth [10]: 61.5%
- growth [11]: 0.101% (active)
- growth [12]: 0.196% (active)
- growth [13]: 12.2%
- growth [14]: 10.6%
- growth [15]: 1.8% (active)
- growth [16]: 52.6%
- growth [17]: 74.3%
- growth [18]: 51.8%
- growth [19]: -74.7% (active)
- growth [20]: 85.7%

Structure (SMILES): Cn1ccnc1C(=O)/C=C/c1ccc(C(=O)Nc2ccccc2O)cc1
- growth [1]: 45.6%
- growth [2]: 7.38% (active)
- growth [3]: 57.8%
- growth [4]: 46.2%
- growth [5]: 21.7%
- growth [6]: 13.2%
- growth [7]: 6.78% (active)
- growth [8]: -19.3% (active)
- growth [9]: 48.6%
- growth [10]: 71.5%
- growth [11]: 7.09% (active)
- growth [12]: 24.7%
- growth [13]: 46.2%
- growth [14]: 14.3%
- growth [15]: 5.29% (active)
- growth [16]: 23.5%
- growth [17]: 89.3%
- growth [18]: 50.6%
- growth [19]: -18% (active)
- growth [20]: 73.4%

Structure (SMILES): CN(C)S(=O)(=O)c1cccc(C(=O)Nc2nc(-c3ccc(F)c(F)c3)cs2)c1
- growth [1]: 70.7%
- growth [2]: 39.4%
- growth [3]: 90.9%
- growth [4]: 69.4%
- growth [5]: 55.1%
- growth [6]: 88.9%
- growth [7]: 49.3%
- growth [8]: 66.4%
- growth [9]: 42.5%
- growth [10]: 60.8%
- growth [11]: 61.3%
- growth [12]: 74.3%
- growth [13]: 75.5%
- growth [14]: 92%
- growth [15]: 55.1%
- growth [16]: 39.1%
- growth [17]: 2.37% (active)
- growth [18]: 45.9%
- growth [19]: 71.9%
- growth [20]: 102%

Structure (SMILES): CCN(CC)CCCCCNc1cc(OC(=O)c2ccc(Cl)cc2)cc2cccnc12
- growth [1]: 114%
- growth [2]: 75.3%
- growth [3]: 61%
- growth [4]: 85.8%
- growth [5]: 98.9%
- growth [6]: 114%
- growth [7]: 120%
- growth [8]: 104%
- growth [9]: 95.9%
- growth [10]: 102%
- growth [11]: 97.7%
- growth [12]: 87.6%
- growth [13]: 89.5%
- growth [14]: 103%
- growth [15]: 105%
- growth [16]: 88.8%
- growth [17]: 105%
- growth [18]: 98%
- growth [19]: 106%
- growth [20]: 116%

Structure (SMILES): COc1ccc(C/C(C)=C(/c2ccc(OCCN(C)C)cc2)c2ccc(OC(=O)NCc3ccccc3)cc2)cc1
- growth [1]: 81.1%
- growth [2]: -29.2% (active)
- growth [3]: 88.5%
- growth [4]: 57.9%
- growth [5]: 60.3%
- growth [6]: 72.9%
- growth [7]: 88%
- growth [8]: 88.9%
- growth [9]: 75.8%
- growth [10]: 25.1%
- growth [11]: 24.3%
- growth [12]: -13.7% (active)
- growth [13]: 77.7%
- growth [14]: 85.6%
- growth [15]: 45.7%
- growth [16]: 68.4%
- growth [17]: 63.1%
- growth [18]: 69.3%
- growth [19]: -12% (active)
- growth [20]: 54.6%

Structure (SMILES): O=C1c2c(c3c4ccccc4[nH]c3c3ccc4ccccc4c23)C(=O)N1CCN1CCNCC1
- growth [1]: 8.13% (active)
- growth [2]: -41.5% (active)
- growth [3]: 80.7%
- growth [4]: -66.8% (active)
- growth [5]: 91.6%
- growth [6]: 80.1%
- growth [7]: 89.4%
- growth [8]: 82.6%
- growth [9]: 109%
- growth [10]: 6.23% (active)
- growth [11]: -45.2% (active)
- growth [12]: -14.6% (active)
- growth [13]: 85%
- growth [14]: 74.3%
- growth [15]: -11.2% (active)
- growth [16]: 56.6%
- growth [17]: 73.5%
- growth [18]: 82%
- growth [19]: -87.2% (active)
- growth [20]: 100%

Structure (SMILES): Nc1nc2ccc(-c3nc4ccc5[nH]ncc5c4c4c3CCCC4)cc2s1
- growth [1]: 111%
- growth [2]: 94.9%
- growth [3]: 94.5%
- growth [4]: 106%
- growth [5]: 109%
- growth [6]: 98.8%
- growth [7]: 108%
- growth [8]: 106%
- growth [9]: 88.1%
- growth [10]: 101%
- growth [11]: 107%
- growth [12]: 99.2%
- growth [13]: 100%
- growth [14]: 97.7%
- growth [15]: 102%
- growth [16]: 100%
- growth [17]: 111%
- growth [18]: 102%
- growth [19]: 105%
- growth [20]: 120%

Structure (SMILES): CC1=NC2=Nn3c(c4cnn(-c5ccccc5)c4n/c3=N\N)NN2C(c2ccccc2)=C1
- growth [1]: 105%
- growth [2]: 102%
- growth [3]: 87.9%
- growth [4]: 88.7%
- growth [5]: 74%
- growth [6]: 96.1%
- growth [7]: 90.7%
- growth [8]: 94.7%
- growth [9]: 101%
- growth [10]: 93.1%
- growth [11]: 99%
- growth [12]: 98.6%
- growth [13]: 67%
- growth [14]: 98.4%
- growth [15]: 99%
- growth [16]: 90.5%
- growth [17]: 91%
- growth [18]: 77.6%
- growth [19]: 92%
- growth [20]: 102%
